Rows were chosen to be rich in hits. Some 2.9% of all compounds tested hit in one or more screens of this group.
Nrf2 block: inhibitors of Nrf2 signaling. 360,000 compounds, 2.1% hits. A549 ARE-Fluc reporter, luciferase luminescence, 18-24 h. Potency, µM (series often up to 46 µM), without a hit: at the highest dose activity change, negative = inhibition, most hits filed as inhibitors; further: on the % scale 0 is the no-effect control and ±100 the full control effect; nearly all actives have a fitted effect of over 60% in size
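A549 ARE_Fluc cells, 5000/well, 5% FBS OPTI-MEM; compounds in dose-response, 18-24 h at 37 °C/5% CO2; CellTiter-Fluor viability read (Ex 405/Em 525), then BugLite luciferase luminescence = Nrf2 activity.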
A549 viability: A549 cytotoxicity, counter-screen for Nrf2 inhibitors; AID 504648; Potency, µM (series often up to 46 µM), inactives show at the top dose activity change, negative = cytotoxicity, usual class: inhibitors; A549 ARE-Fluc cells, CellTiter-Fluor viability, 18-24 h; 390,000 compounds, 0.16% hits; further: on the % scale 0 is the no-effect control and ±100 the full control effect
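A549 ARE-Fluc cells in 5% FBS OPTI-MEM, 5000 cells/well, rested 2 h then exposed to compounds in concentration-response for 18-24 h at 37 °C. Viability by CellTiter-Fluor fluorescence (Ex 405/Em 525) after 30 min; luciferase luminescence (BugLite, 15 min, RT) read afterwards.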
Nrf2 activator: activates Nrf2 signaling. AREc32 ARE-luciferase reporter (MCF7-derived line), luminescence, 24 h. Potency, µM (series often up to 46.1 µM), inactives show at the top dose activation, most hits filed as activators. 410,000 compounds, 0.31% hits; further: % of control where 0% means no effect; nearly all actives have a fitted effect of over 65% in size
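Luminescent ARE reporter assay in AREc32_Fluc cells: overnight plating at 37 deg C, 24 hr compound incubation, Steady-Glo added, 30 min RT before reading.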
ATXN2 expr inh: inhibitors of ATXN2 expression; Potency, µM (top dose mostly 57 µM), for inactives: top-dose activity change, negative = inhibition, usual class: inhibitors; 360,000 compounds, 0.72% hits; HEK-293 ATXN2-luciferase reporter, luminescence, 24 h; AID 1745845; further: on the % scale 0 is the no-effect control and ±100 the full control effect; nearly all actives have a fitted effect of over 55% in size
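qHTS (up to 57 uM final) was run with 24 h compound exposure of reporter cells at 37 °C. Each well was multiplexed: SteadyGlo luminescence measured ATXN2-luciferase expression after a fluorogenic Gly-Phe-AFC viability readout (25 uM final).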
S2 tox: cell viability loss in ATXN counter-screen | Potency, µM (top dose mostly 56.7 µM), usual class: cytotoxic | 400,000 compounds, 0.49% hits | S2 cells (HEK-293 line with an ATXN2-luciferase reporter) viability, CellTiter-Fluor protease fluorescence, 24 h | AID 651635; further: nearly all actives have a fitted effect of over 40% in size
Starred values were filed as active, the others as inactive; i = inactive; ? = inconclusive; / = no result given; [ ] = another dose, or the depositor's remark. The call rests on the fitted dose curve; in most records, active means well fitted curve in the direction sought with a large enough effect; inconclusive means small, poorly fitted or top-dose-only effect, or another doubt; inactive means no such curve, though single readings can be large; an effect the other way counts as inactive or inconclusive. Potency means the concentration at half of the fitted maximal effect.

SMILES | Nrf2 block | A549 viability | Nrf2 activator | ATXN2 expr inh | S2 tox
COc1ccc(C/C(N)=N/n2cnnc2)cc1 | 3.8% | -2.6% | -0.1% | -5.1% | i
COc1cc(CCNC2=CC(=O)c3ncccc3C2=O)ccc1O | 13µM* | 16.4µM* | -2.8% | 23.8µM* | /
COC(=O)[C@@H]1CCCN1Cc1ccc2c(c1)CN(Cc1cccn1-c1ccccn1)CCO2 | / | / | / | / | i
CCN(CC)S(=O)(=O)c1ccc(NC(=O)c2c(C)oc3ncnc(N4CCOCC4)c23)cc1 | 1.3% | -6.4% | -0.1% | / | /
Cc1cccc(-c2nc(SCC(=O)Nc3ccc4c(c3)OCO4)c(-c3ccccc3)[nH]2)c1 | ? | ? | -1.1% | ? | ?
Cc1nn(-c2ccccc2)c(C)c1CC(=O)NCC1Cc2cc(F)cc(-c3cccnc3)c2O1 (stereo unspecified) | / | / | / | / | i
CC(C)CCOc1ccc(Cn2c(=O)sc3ccccc32)cc1 | 2.1% | 7.0% | 4.2% | 28.5% | i
O=C(CSc1n[nH]c(=O)n1C1CC1)Nc1cc(Cl)ccc1Oc1ccccc1 | 18.4µM* | ? | -0.6% | -28.5% | i
FC(F)(F)c1ccc(Nc2nc3ccc(Oc4ccnc(-c5ncc(C(F)(F)F)[nH]5)c4)cc3[nH]2)cc1 | / | / | / | -11.5% | /
CC(=O)c1ccc(N2CCN(C(=O)C3CCN(S(=O)(=O)c4ccc5c(c4)CC(C)N5C(C)=O)CC3)CC2)cc1 (stereo unspecified) | 14.6µM* | -0.5% | 2.8% | -18.1% | i
Cc1ccc(SCc2nc(-c3ccc(C(=O)NCC(C)c4ccccc4)cc3)oc2C)cc1 (stereo unspecified) | 9.2µM* | 8.1% | 4.1% | -14.2% | i
C=CCN1C=C/C(=C\C=C(C#N)C#N)c2ccccc21 | ? | 18.4µM* | 3.0% | -3.8%[11.3 µM] | /
COc1cc(C(=O)Nc2ccc(-c3nc4cc(C)ccc4o3)c(O)c2)cc(OC)c1OC | 20.6µM* | -16.4% | 0.0% | ? | i
O=C(CCn1cnc2ccccc2c1=O)Nc1cccc(Cl)c1Cl | -14.3% | -0.9% | -0.8% | / | 0.159µM*
O=C1CC(c2ccccc2F)c2cc3c(cc2N1)CCC3 (stereo unspecified) | ? | 0.1% | -0.1% | 8.1% | i
CCOC(=O)c1c(NC(=O)C(NCCN(C)C)c2ccccc2)sc2c1CCCC2 (stereo unspecified) | -8.1% | -15.9% | -0.4% | 28.2µM* | /
CC(=O)c1ccc(NC(=O)c2nc(-c3ccccc3)n(-c3ccc(Cl)cc3)n2)cc1 | -28.4% | 0.2% | 0.0% | 5.4% | i
COc1cc2ccccc2nn1 | 3.6% | ? | 0.0% | 1.8% | /
COc1ccccc1NS(=O)(=O)c1ccc(C(=O)N2CCCCCC2)cc1 | 10.3µM* | -10.4% | 1.7% | -8.5% | i
CN(C)c1ccc(C2CC(c3cccc(NS(C)(=O)=O)c3)=NN2C(=O)c2ccccc2)cc1 (stereo unspecified) | 23.1µM* | ? | 2.8% | -14.0% | i
Cc1ccc(NC(=O)c2ccc(S(=O)(=O)N3CCCCCC3)cc2)nc1 | ? | 2.4% | 6.4% | 0.0% | i
CC(C)c1c(C(=O)NCC2(N3CCCCC3)CCCC2)cnn1-c1nccc(-c2ccco2)n1 | / | / | / | / | i
Cc1cc(C)n(-c2nc(NC(C)(C)C)nc(NC(C)(C)C)n2)n1 | / | -0.2% | 0.4% | -12.7% | i
Cc1c(N=Nc2c(-c3ccc([N+](=O)[O-])cc3)[nH]n(C(N)=S)c2=O)cccc1[N+](=O)[O-] | 18.4µM* | ? | 2.9% | ? | ?
CCCCCOc1ccc(C(=O)CCN2CCOCC2)cc1 | ? | -5.7% | 20µM* | -0.1% | i
SMILES | Nrf2 block | A549 viability | Nrf2 activator | ATXN2 expr inh | S2 tox
O=C1CC(c2cccc(Cl)c2)c2cc3c(cc2N1)CCC3 (stereo unspecified) | -27.7% | -23.4% | -0.9% | ? | ?
COc1cc2c(NC3CCN(C(C)C)CC3)nc(C3CCCCC3)nc2cc1OCCCN1CCCC1 | / | / | / | 21.7µM* | /
CCc1ccccc1N1C(=O)N(Cc2cccc(Cl)c2)c2ccccc2S1(=O)=O | / | -15.3% | 0.2% | -9.4% | i
Cc1ccc(-c2nnc(Sc3nc4ccccc4o3)c3ccccc23)cc1 | -21.0% | -1.8%[1.84 µM] | 1.8% | ? | ?
Cn1cccc1/C=N/NC(=O)Cc1cccc2ccccc12 | 18.4µM* | -2.0% | 0.0% | -19.9%[11.3 µM] | i
CCCCn1c(NC(=O)CC)c(C#N)c2nc3ccccc3nc21 | -6.9% | -0.2% | -0.5% | -6.8% | i
N/C(=N\OC(=O)c1cccs1)c1ccccc1 | ? | 5.5% | 10µM* | 58.2% | i
COC(=O)C(NS(=O)(=O)CCl)C(C)C (stereo unspecified) | 14.4% | -1.1% | / | / | /
Cc1ccc(S(=O)(=O)Nc2cccc3cccnc23)cc1 | 6.51µM* | -24.9% | ? | 5.62µM* | ?
COCCNC(=S)N1CCN(c2nc(-c3ccc(F)cc3)cs2)CC1 | -28.4% | -2.4% | 3.0% | ? | i
O=C(Cn1nc2ccccc2n1)N/N=C/c1cc([N+](=O)[O-])ccc1O | ? | ? | -0.4% | 20µM* | ?
Oc1cc(O)cc(C=Cc2ccc(O)c(O)c2)c1 | / | / | / | 37.1% | /
CC(=O)c1ccc(N2CCN(c3ccc(C(N)=O)cc3[N+](=O)[O-])CC2)cc1 | -23.5% | 3.3% | -0.6% | / | ?
Cc1ccc(S(=O)(=O)Oc2ccc(/C=N/NC(=O)c3nn(C)cc3Cl)cc2)cc1 | 18.4µM* | -10.9% | 0.8% | 4.0% | i
Clc1ccc(/C=N/Nc2nnc(Cl)c3ccccc23)cc1 | -14.2% | -8.4% | 1.26µM* | -7.9% | i
Cn1nnnc1Sc1ncnc2scc(-c3ccc(C#N)cc3)c12 | 16.4µM* | ? | -2.0% | 10µM* | 10µM*
O=C(Nc1ccccc1)c1ccc(S(=O)(=O)NCc2cccnc2)cc1 | 13µM* | 0.1% | -0.3% | -19.5% | i
NC(=O)c1ncn([C@@H]2O[C@H](CO)[C@@H](O)[C@@H]2O)c1O | / | / | / | 6.4% | /
